# Results as given in PubChem BioAssay (NCATS).
# Records with an inconclusive call do not appear. Active and inactive are the calls of the source. Calls follow the shape of the dose curve; as a rule, active = well fitted inhibition curve with a large enough effect; inconclusive = small, poorly fitted or top-dose-only effect; inactive = flat fitted curve, though single readings scatter.
# Tested on: MCC-26
# Test: qHTS assay to identify novel small-molecules to repurpose for Merkel cell carcinoma treatment (AID 1296009); also: nearly all actives have a fitted effect of over 60% in size
# Conditions: MCC and control cell lines, CellTiter-Glo viability, 72 h; series mostly up to 46 µM
# Text: MCC is a rare and aggressive neuroendocrine skin cancer with limited treatment options. Approximately 80% of MCCs have the Merkel cell polyomavirus (MCPyV) DNA integrated into the host genome (virus-positive: VP-MCC) and viral oncogenes drive oncogenesis. The remaining MCCs are virus-negative (VN-MCC) and are caused by UV mutagenesis. To identify novel treatments for VP-MCC and/or VN-MCC we screened three VP-MCC cell lines (WAGA, MKL-1, MKL-2), three VN-MCC cell lines (MCC-13, MCC-26, UISO), and four immortalized, non-transformed control cell lines (HaCaT, HEK293T, CRL7250, NIH-3T3) against ~2,400 compounds in the NCGC Pharmaceutical Collection (NPC) and ~1,900 compounds in the Mechanism Interrogation PlatE (MiPE). Using cell viability as a readout (CellTiter-Glo assay) we found both overlapping and distinct drugs that can be repurposed for the treatment of VP-MCC and VN-MCC.
# A high-throughput screen was conducted in 1536-well white flat bottom plates (Corning) on a Kalypsys robotic system. Cell lines WAGA, MKL-1, MKL-2, MCC-13, MCC-26, UISO, HaCaT, HEK293T, CRL7250, and NIH-3T3 were screened against 2 small molecule annotated drug libraries NPC and MIPE in dose response (8 and 11 pt. respectively) measuring cell viability after 72 hours of incubation. […] A 1,536 pintool (Kalypsys) was used to transfer 23 nL of compound in DMSO to the 1,536-well assay plates. After 72 hr incubation at 37 degree celsius, 2.5 uL of CellTiter-Glo (Promega) was dispensed into each well using a BiorapTR. Plates were incubated at room temperature for 10 min, transferred to a ViewLux (PerkinElmer) and the luminescence was recorded using an exposure time of 2 seconds. Relative luminescence units (RLUs) were normalized to in-plate controls (no cells as a positive (cytotoxicity) control, DMSO as negative control) and the normalized data was processed using NCATS in-house software.
# % is scaled to controls: 0 for no effect and ±100 for the full control effect.
SMILES,outcome,"activity change, negative = cytotoxicity"
Cc1cccc(C)c1NC(=O)CC12CCCN1CCC2,inactive,–
CC1(C)[C@@H](OC(=O)CCC(=O)O)CC[C@]2(C)[C@H]3C(=O)C=C4[C@@H]5C[C@@](C)(C(=O)O)CC[C@]5(C)CC[C@@]4(C)[C@]3(C)CC[C@@H]12,inactive,–
NS(=O)(=O)c1cc(-c2nn[nH]n2)c(NCc2cccs2)cc1Cl,inactive,–
CCCCCCCCCCOc1cc2c(=O)c(C(=O)OCC)c[nH]c2cc1OCC,–,-1.97% [at 4.84 µM] (inactive)
Cn1cc(C(=O)[C@@H]2CCc3nc[nH]c3C2)c2ccccc21,inactive,–
CCN(CC)S(=O)(=O)c1ccc(C(=O)O)cc1,inactive,–
C1CCN2C[C@@H]3C[C@@H](CN4CCCC[C@@H]34)[C@H]2C1,inactive,–
CCN(CC)CCc1nc(-c2ccccc2)no1,inactive,–
Cn1c(=O)c2c(ncn2CCO)n(C)c1=O,inactive,–
COC(=O)c1ccccc1C(=O)c1ccc(OCCN2CCCCC2)cc1,inactive,–
Nc1c2c(nc3c1CCC3)CCCC2,inactive,–
C[C@]1(Cn2ccnn2)[C@H](C(=O)O)N2C(=O)C[C@H]2S1(=O)=O,inactive,–
OC[C@@H](O)[C@@H](O)[C@H](O)[C@H](O)CO,inactive,–
Cc1cccc(C(=O)O)c1O,inactive,–
NS(=O)(=O)c1cc(C2(O)NC(=O)c3ccccc32)ccc1Cl (stereo not given),inactive,–
CCOC(=O)c1cccnc1,inactive,–
O=C(O)c1ccc(OCCCOc2ccc(C(=O)O)cc2)cc1,inactive,–
NCc1ccc(S(N)(=O)=O)cc1,inactive,–
CC[C@]12CCCN3CCc4c(n(c5ccccc45)[C@@](O)(C(=O)OC)C1)[C@@H]32,inactive,–
Cc1cc(-n2nc3ccc(Cl)cc3n2)c(O)c(C(C)(C)C)c1,inactive,–

SMILES,outcome,"activity change, negative = cytotoxicity"
C[C@H]1COc2c(C3(N)CC3)c(F)cc3c(=O)c(C(=O)O)cn1c23,inactive,–
CC(=O)Oc1cccc(O)c1,inactive,–
O=c1[nH]c2cc(C(F)(F)F)c(N3CCOCC3)cc2n(CP(=O)(O)O)c1=O,inactive,–
CC(=O)[C@@]1(O)CC[C@H]2[C@@H]3C[C@H](C)C4=CC(=O)C=C[C@]4(C)[C@@]3(F)[C@@H](O)C[C@@]21C,inactive,–
O=C(O)[C@@H]1[C@H]2C[C@H]3c4[nH]c5ccccc5c4CCN3C[C@@H]2CC[C@@H]1O,inactive,–
C/C(=C(\CCO)SS/C(CCO)=C(\C)N(C=O)Cc1cnc(C)nc1N)N(C=O)Cc1cnc(C)nc1N,inactive,–
Cc1ccc(S(=O)(=O)NC(=O)NC2CCCCCCC2)cc1,inactive,–
Cc1ncc(CO)c(CN)c1O,inactive,–
COc1cc(C(=O)NCCCCCC(=O)O)cc(OC)c1OC,inactive,–
CC(=O)N[C@@H](CC(C)C)C(=O)O,inactive,–
CCc1nnc(NS(=O)(=O)c2ccc(N)cc2)s1,inactive,–
Nc1ccncc1N,inactive,–
CO[C@@]1(NC(=O)C(C(=O)O)c2ccc(O)cc2)C(=O)N2C(C(=O)O)=C(CSc3nnnn3C)CO[C@@H]21 (stereo not given in full),inactive,–
Nc1ccc(C(=O)Oc2ccccc2)c(O)c1,inactive,–
O=C(O)C(S)C(S)C(=O)O (stereo not given),inactive,–
CC(=O)N[C@H]1[C@H]([C@H](O)[C@H](O)CO)OC(C(=O)O)=C[C@@H]1N=C(N)N,inactive,–
CC(=O)NCc1c(I)c(NC(C)=O)c(I)c(C(=O)O)c1I,inactive,–
CC(=O)N(CC(O)CN(C(C)=O)c1c(I)c(C(=O)NCC(O)CO)c(I)c(C(=O)NCC(O)CO)c1I)c1c(I)c(C(=O)NCC(O)CO)c(I)c(C(=O)NCC(O)CO)c1I (stereo not given),inactive,–
NC(=O)N[C@@H](CCC(=O)O)C(=O)O,inactive,–
Cc1c(NC(=O)c2cccnc2)c(=O)n(-c2ccccc2)n1C,inactive,–
